Experiment [1] in a line: Primary qHTS for inhibitors of SARS-S pseudo-typed particle cell entry (AID 1479145). Also: nearly all actives have a fitted effect of over 45% in size. Also: potency is read from the fitted curve at half-maximal effect.
Experiment [2] in a line: Primary qHTS for Huh7 cytotoxicity: counterscreen for inhibitors of MERS-S pseudotyped particle cell entry (AID 1479147). (In qHTS, concentration-response curves come from the screen itself.)
The nature of experiment [3]: Primary qHTS for inhibitors of MERS-S pseudo-typed particle cell entry (AID 1479149). Also: nearly all actives have a fitted effect of over 60% in size.
Experiment [4] can be described thus: Primary qHTS for Vero E6 cytotoxicity: counterscreen for inhibitors of SARS-S pseudo-typed particle cell entry (AID 1479150). Also: potency is read from the fitted curve at half-maximal effect.

Records with an inconclusive call do not appear. The source made the active and inactive calls. Calls follow the shape of the full dose curve.

As to `CN1C(=O)OC(C)(C)C1=O`, the Potency entry in experiment [1], in experiment [2], in experiment [3] and in experiment [4] was “inactive” in each case.
Regarding `COc1cnc(NS(=O)(=O)c2ccc(N)cc2)nc1`, the Potency entry in experiment [1], in experiment [2], in experiment [3] and in experiment [4] was “inactive” in each case.
With `Nc1ccc(S(=O)(=O)Nc2ccccn2)cc1`, the Potency result in experiment [1], in experiment [2], in experiment [3] and in experiment [4] was “inactive” each time.
Take `CCCCCCCCCCCCCCCCCC(=O)O`: the Potency result in experiment [1], in experiment [2], in experiment [3] and in experiment [4] was “inactive” throughout.
`CC(=O)CC(c1ccccc1)c1c(O)c2ccccc2oc1=O` (stereo unspecified): the Potency result in experiment [1], in experiment [2], in experiment [3] and in experiment [4] was “inactive” each time.
As for `Nc1ccc(S(=O)(=O)c2ccc(N)cc2)cc1`, the Potency entry in experiment [1], in experiment [2] and in experiment [4] was “inactive” each time.
Consider `NC(N)=Nc1nc(CSCC/C(N)=N/S(N)(=O)=O)cs1`, for which the Potency entry in experiment [1], in experiment [2], in experiment [3] and in experiment [4] was “inactive” each time.
On to `CCCc1ccc(OCC(=O)N2CCN(C(=O)COc3ccc(CCC)cc3OC)CC2)c(OC)c1`, for which the Potency result in experiment [1], in experiment [2] and in experiment [4] was “inactive” in each case.
Turning to `CC(=O)[C@@]1(O)CC[C@H]2[C@@H]3C[C@H](C)C4=CC(=O)C=C[C@]4(C)[C@@]3(F)[C@@H](O)C[C@@]21C`, the Potency result in experiment [1], in experiment [2], in experiment [3] and in experiment [4] was “inactive” throughout.
Regarding `COCCCN1CCC(NC(=O)c2cc(Cl)c(N)c3c2OCC3)CC1`, the Potency entry in experiment [1], in experiment [2], in experiment [3] and in experiment [4] was “inactive” throughout.
As to `CCCCC(CC)COC(=O)c1ccccc1O` (stereo unspecified), the Potency entry in experiment [1], in experiment [2], in experiment [3] and in experiment [4] was “inactive” in each case.
Turning to `CC(C)(C(=O)c1cccnc1)c1cccnc1`, the Potency entry in experiment [1], in experiment [2], in experiment [3] and in experiment [4] was “inactive” each time.
For the compound `CC(=O)O[C@@H]1C(=O)O[C@@H]2[C@H]1OC(=O)[C@@H]2OC(C)=O`, the Potency entry in experiment [1], in experiment [2], in experiment [3] and in experiment [4] was “inactive” each time.
On to `CC(=O)Nc1ccc(CC(=O)O)cc1`, for which the Potency result in experiment [1], in experiment [2] and in experiment [4] was “inactive” each time.
Regarding `O=C1CN(/N=C/c2ccc([N+](=O)[O-])o2)C(=O)N1`, the Potency entry in experiment [1] and in experiment [4] was “inactive” throughout.
As to `C[C@@H]1O[C@@H]1P(=O)(O)O`, the Potency entry in experiment [2], in experiment [3] and in experiment [4] was “inactive” throughout.
With `CCN[C@H]1CN(CCCOC)S(=O)(=O)c2sc(S(N)(=O)=O)cc21`, the Potency result in experiment [1], in experiment [2] and in experiment [4] was “inactive” throughout.
In the case of `CO[C@@]1(NC(=O)C(C(=O)O)c2ccc(O)cc2)C(=O)N2C(C(=O)O)=C(CSc3nnnn3C)CO[C@@H]21` (stereo partly specified), the Potency result in experiment [1], in experiment [2] and in experiment [4] was “inactive” each time.
Take `CCCCC[C@H](O)/C=C/[C@@H]1[C@H]2C/C(=C/CCCC(=O)O)O[C@H]2C[C@H]1O`: the Potency entry in experiment [2], in experiment [3] and in experiment [4] was “inactive” in each case.
With `O=C1[O][Bi][O]c2ccccc21`, the outcome in experiment [2], in experiment [3] and in experiment [4] was “inactive [at 0.573 µM]” each time.
On to `COCCOC(=O)C1=C(C)NC(C)=C(C(=O)OC(C)C)C1c1cccc([N+](=O)[O-])c1` (stereo unspecified), for which the Potency entry in experiment [1], in experiment [2] and in experiment [4] was “inactive” each time.
For the compound `CC(=O)OC(C)OC(=O)C(C)c1ccc(-c2ccccc2)c(F)c1` (stereo unspecified), the Potency result in experiment [2], in experiment [3] and in experiment [4] was “inactive” throughout.
Consider `Nc1cc(C(Cl)=C(Cl)Cl)c(S(N)(=O)=O)cc1S(N)(=O)=O`, for which the Potency result in experiment [1], in experiment [2] and in experiment [4] was “inactive” in each case.
Regarding `COc1cc(NS(C)(=O)=O)ccc1Nc1c2ccccc2nc2ccccc12`, the values for the Potency in experiment [1] and in experiment [4] were 0.794 µM (active) and 25.1 µM (active), respectively.
For the compound `NC(N)=NC(=O)Cc1c(Cl)cccc1Cl`, the Potency result in experiment [1], in experiment [2] and in experiment [4] was “inactive” each time.
For the compound `O=C(O)CN(CCN(CC(=O)O)CC(=O)O)CCN(CC(=O)O)CC(=O)O`, the Potency result in experiment [2], in experiment [3] and in experiment [4] was “inactive” throughout.
In the case of `Nc1ncnc2nc[nH]c12`, the Potency entry in experiment [1], in experiment [2] and in experiment [4] was “inactive” throughout.
`O=C(O)CCCCC1CCSS1` (stereo unspecified): the Potency result in experiment [1], in experiment [3] and in experiment [4] was “inactive” each time.
`COC(=O)CCCCC(CCSS/C(CCO)=C(\C)N(C=O)Cc1cnc(C)nc1N)SC(C)=O` (stereo unspecified): the Potency result in experiment [2], in experiment [3] and in experiment [4] was “inactive” in each case.
In the case of `NCC[C@H](O)C(=O)N[C@@H]1C[C@H](N)[C@@H](O[C@H]2O[C@H](CN)[C@@H](O)[C@H](O)[C@@H]2O)[C@H](O)[C@@H]1O[C@H]1O[C@H](CO)[C@@H](O)[C@H](N)[C@@H]1O`, the outcome in experiment [2] and in experiment [3] was “inactive [at 0.573 µM]” in each case.
Take `O=C(O)CCCC[C@@H]1SC[C@@H]2NC(=O)N[C@@H]21`: the Potency result in experiment [1], in experiment [2] and in experiment [4] was “inactive” in each case.
Consider `CN1C[C@@H]2C[C@H]1CN2c1cc2c(cc1F)c(=O)c(C(=O)O)cn2C1CC1`, for which the Potency result in experiment [1], in experiment [2] and in experiment [4] was “inactive” throughout.
For `CC(C(=O)O)c1cccc(Oc2ccccc2)c1` (stereo unspecified), the Potency entry in experiment [1], in experiment [2] and in experiment [4] was “inactive” each time.
For `NC1CCN(c2nc3c(cc2F)c(=O)c(C(=O)O)cn3-c2ccc(F)cc2F)C1` (stereo unspecified), the Potency result in experiment [2], in experiment [3] and in experiment [4] was “inactive” throughout.
On to `CCCCN(CCCC)CCCOC(=O)c1ccc(N)cc1`, for which the Potency entry in experiment [1], in experiment [3] and in experiment [4] was “inactive” throughout.
In the case of `CC(C(=O)O)c1ccc2c(c1)CC(=O)c1ccccc1S2` (stereo unspecified), the Potency result in experiment [1], in experiment [2] and in experiment [4] was “inactive” throughout.
